Chronic BCR inh: blocks chronic active B-cell receptor signaling. ABC-DLBCL IkBa-CBG/CBR reporter, luminescence ratio, 4 h. Potency, µM (top dose mostly 46.1 µM), for the others: at the highest dose activity change, negative = inhibition, hits mostly inhibitors. 340,000 compounds, 0.05% hits. AID 493014; active = well fitted inhibition curve with a large enough effect in the signal ratio, with a control signal flat, not every such curve was filed as active; inconclusive = small, poorly fitted or top-dose-only effect, or effect the other way, or a change in a side signal; the % refers to the signal ratio;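 note: potency is the fitted concentration of half-maximal effect; plate controls were basal doxycycline-induced cells for no effect and cells given 10 µM MG132 for full effect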
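Doxycycline induced both beetle luciferases in TMD8 lymphoma cells; IKK-driven degradation limits the IkappaBalpha-fused green signal, while red luminescence normalises for cell number and nonspecific effects. Compounds tested up to 46 uM, 4 hrs.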
MBNL1-CUG inh: blocks human MBNL1 binding to CUG repeat RNA | TR-FRET MBNL1-His/biotin-(CUG)12 binding, 665/545 ratio | Potency, µM (top dose mostly 57.5 µM), without a hit: top-dose activity change, negative = inhibition, hits mostly inhibitors | 280,000 compounds, 0.036% hits | AID 2675; active = well fitted inhibition curve with a large enough effect in the signal ratio, with a control signal flat, not every such curve was filed as active; inconclusive = small, poorly fitted or top-dose-only effect, or effect the other way, or a change in a side signal; inactive = no such curve, though single readings can be large or run the other way; the % refers to the signal ratio; note: potency is the fitted concentration of half-maximal effect; % is set by controls: 0 for no effect and ±100 for the full control effect
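Ratiometric TR-FRET (665 over 545 nm, excitation 340 nm) tracks disruption of MBNL1-His/biotin-(CUG)12 complex after 60 min at room temperature, with compounds at 92 nM to 58 uM final.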
gsp antagonist: gsp mutant antagonism; 340,000 compounds, 0.4% hits; Potency, µM (top dose mostly 76.9 µM), for inactives: top-dose activity change, negative = inhibition, most hits filed as inhibitors; gsp-mutant cells, cAMP HTRF, 30 min; calls by dose curve; cell line not stated here;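 note: intracellular cAMP measured with PDE inhibitor Ro 20-1724 present during compound exposure; potency is the fitted concentration of half-maximal effect; % is set by controls: 0 for no effect and ±100 for the full control effect; nearly all actives have a fitted effect of over 65% in size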
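Cells, 2000/well, grown 16–24 h in DMEM 10% FBS with 0.5 mg/ml G418, then compounds plus […] (300 uM addition stock), 30 min at 37C. cAMP read by HTRF (cAMP-d2 and anti-cAMP antibody-K in lysis buffer) after 30 min RT.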
gsp ag: agonists of gsp mutant (McCune-Albright syndrome). 340,000 compounds, 0.13% hits. Potency, µM (doses to about 76.9 µM), inactives show at the highest dose activation (cAMP increase), most hits filed as activators. gsp mutant cells, cAMP HTRF, 30 min; active = well fitted activation curve with a large enough effect; inconclusive = small, poorly fitted or top-dose-only effect, or another doubt; inactive = no such curve, though single readings can be large or run the other way; cell line not stated here;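 note: phosphodiesterase inhibitor Ro 20-1724 added with compounds to block cAMP breakdown; potency is the fitted concentration of half-maximal effect; nearly all actives have a fitted effect of over 60% in size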
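Cells in DMEM/10% FBS with G418 were pretreated with compounds in DMSO plus […] (300 uM stock) for 30 min at 37C. cAMP was measured by HTRF (cAMP-d2 plus anti-cAMP antibody-K) after 30 min at room temperature.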
ASM inhibitor: human S-ASM enzyme inhibition. Potency, µM (series often up to 57.5 µM), inactives show at the top dose activity change, negative = inhibition, most hits filed as inhibitors. 340,000 compounds, 0.006% hits. placental ASM, HMU-PC fluorogenic substrate, 60 min. P17405; note: potency is the fitted concentration of half-maximal effect
Target sequence (P17405 47-631 limits assumed): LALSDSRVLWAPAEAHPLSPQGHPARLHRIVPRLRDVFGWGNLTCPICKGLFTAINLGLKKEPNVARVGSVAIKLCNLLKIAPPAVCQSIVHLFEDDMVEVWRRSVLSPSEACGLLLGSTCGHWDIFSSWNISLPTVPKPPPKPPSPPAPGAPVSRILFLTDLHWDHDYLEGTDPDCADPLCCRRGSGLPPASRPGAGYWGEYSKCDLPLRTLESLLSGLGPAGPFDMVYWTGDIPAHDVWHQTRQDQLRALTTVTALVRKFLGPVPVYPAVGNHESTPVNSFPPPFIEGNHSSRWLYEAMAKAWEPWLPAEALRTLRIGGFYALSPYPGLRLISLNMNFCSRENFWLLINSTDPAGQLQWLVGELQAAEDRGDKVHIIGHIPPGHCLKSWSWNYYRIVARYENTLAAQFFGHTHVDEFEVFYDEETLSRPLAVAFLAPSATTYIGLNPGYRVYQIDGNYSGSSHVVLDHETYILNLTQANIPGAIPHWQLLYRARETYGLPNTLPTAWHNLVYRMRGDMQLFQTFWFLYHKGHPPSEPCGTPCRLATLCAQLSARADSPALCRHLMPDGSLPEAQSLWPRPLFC
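Fluorogenic HMU-PC substrate (9 uM final) is turned over by placental ASM in 60 min at 37 C after a 10 min compound preincubation. Reaction ended by alkaline stop (pH 10), with fluorescence read at 386/447 nm.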
MBNL1 TRFRET: blocks human MBNL1 binding to CUG repeat RNA, TR-FRET validation. 140 compounds, 50% hits. TR-FRET MBNL1-His / biotin-(CUG)12 binding, 60 min. shares compounds with MBNL1-CUG inh. Potency, µM (highest dose often 57.6 µM), for inactives: at the highest dose activity change, negative = inhibition, usual class: inhibitors
MBNL1-CUG Alpha: confirmation of MBNL1-(CUG)12 RNA binding inhibitors, orthogonal format; AlphaScreen MBNL1-His / biotin-(CUG)12 binding; 140 compounds, 30% hits; AID 493205; Potency, µM (titrated, usually from 57.7 µM), for inactives: at the highest dose activity, negative = inhibition, usual class: inhibitors; shares compounds with MBNL1-CUG inh
Menin-MLL HTRF: counter-screen for MBNL1-poly(CUG) RNA binding inhibitors | 120 compounds, 20% hits | AID 651843 | Potency, µM (series often up to 57.6 µM), inactives show top-dose activity, negative = inhibition, usual class: inhibitors | His-Menin/biotin-MLL peptide TR-FRET counterscreen | shares compounds with MBNL1-CUG inh
* = called active by the depositor; i = inactive; ? = inconclusive; / = not tested or not shown; [ ] = another dose, or the depositor's remark. Shown are actives, neighbours in structure and some others; about 0.62% of the full set was active somewhere. Unless noted, calls come from the whole dose curve; as a rule, active = well fitted curve in the direction sought with a large enough effect; inconclusive = small, poorly fitted or top-dose-only effect, or another doubt; inactive = no such curve, though single readings can be large; an effect the other way counts as inactive or inconclusive.

SMILES | Chronic BCR inh | MBNL1-CUG inh | gsp antagonist | gsp ag | ASM inhibitor | MBNL1 TRFRET | MBNL1-CUG Alpha | Menin-MLL HTRF
CCOC(=O)CCCCC(=O)c1[nH]c(=O)[nH]c1Cn1cnc2ccccc21 | 5% | 10µM* | 11% | 0% | -4% | 10µM* | 2.6µM* | 26µM*
O=C(CCNC(=O)c1ccccc1)NCCc1ccc(Cl)cc1 | -5% | -2% | -2% | 3% | 0% | / | / | /
Cc1ccc(NC(=O)CSc2ncc(S(=O)(=O)c3ccccc3)c(=O)[nH]2)cc1C | ? | 25µM* | 3% | -13% | 7% | ? | ? | 6%
COc1ccccc1NC(=O)Nc1ccnn1C1CCCCC1 | 3% | -1% | -4% | -8% | 1% | -7% | -17% | 0%
Cc1ccc(C)c(N2N=C(C(=O)Nc3ccc(N4CCOCC4)cc3)CCC2=O)c1 | -2% | / | -2% | -9%[15.4 µM] | 0% | / | / | /
Cc1ccc(/C=N/Nc2nc(N3CCCCC3)nc(N3CCCCC3)n2)o1 | 0% | 15% | -19% | 3%[15.4 µM] | -1% | / | / | /
CC(=O)c1ccc(NC(=O)Nc2cccnc2)cc1 | -6% | 28µM* | 8% | 30% | -2% | 21µM* | -9% | 29µM*
Cn1c(=O)c2c(ncn2CCO)n(C)c1=O | ? | 1% | 1% | / | -1% | 1% | 0% | 2%
O=C(NCCCn1cccn1)C1CCC(=O)N(CCc2ccccc2)C1 (stereo not given) | 6% | 5% | 8% | ? | 4% | / | / | /
Cc1ccc(OCC(=O)Nc2cccc(S(=O)(=O)N3CCCC3)c2)cc1C | / | / | / | -1% | / | / | / | /
CN(C(=O)COC(=O)c1ccc(-c2ccc(O)cc2)cc1)C1CCS(=O)(=O)C1 (stereo not given) | 3% | 40µM* | 6% | ? | 2% | ? | 21µM* | -13%
C=CCn1c(NS(=O)(=O)c2ccccc2)c(S(=O)(=O)c2ccc(C)cc2)c2nc3ccccc3nc21 | ? | 20µM* | -10% | ? | i | 4% | ? | 0%
CCCCN1C(=O)NC2NC(=O)NC21 (stereo not given) | ? | 5.6µM* | 9% | -14% | 3% | 3.3µM* | 1.2µM* | ?
COc1ccc(CN2CCN(c3cccc(C)c3C)CC2)cc1OC | ? | 25µM* | 3% | -3% | -1% | 16µM* | -26% | ?
CC(C)C[C@H](NC(=O)OC(C)(C)C)C(=O)N[C@@H](CO)[C@H](O)[C@@H]1C[C@@H]1C(=O)N(C)C | 4% | -3% | -7% | 4% | 0% | / | / | /
CC1(C)CC(C(CC(=O)O)c2ccccc2)CCO1 (stereo not given) | 2% | -5% | 0% | 2% | 6% | / | / | /
Clc1nccnc1N/N=C/c1ccc(Br)cc1 | -13% | ? | -22% | -15% | 14% | / | / | /
COc1cccc(/C=N/Nc2nccnc2Cl)c1O | ? | ? | -1% | -28% | -1% | ? | 3.7µM* | 26%
OC1(c2ccc(Cl)cc2)CCN(Cc2cn[nH]c2-c2ccccc2)CC1 | 1% | 10µM* | 2% | 34% | 1% | 41µM* | -10% | -12%
O=C(CCC1N=C2c3ccccc3N=C(SCc3cccc(F)c3)N2C1=O)NC1CCCCC1 (stereo not given) | 0% | / | / | / | / | / | / | /
COc1ccc(NC(=O)Nn2cnnc2)cc1OC | 0% | 40µM* | 4% | -4% | 6% | 26µM* | -3% | ?
COc1ccc(-c2nonc2NC(=O)c2ccco2)cc1OC | -19% | -5% | 7% | -21% | -4% | / | / | /
COc1ccc(/C=N/Nc2nccnc2Cl)cc1 | ? | ? | -10% | -4% | 6% | ? | -13% | 18%
C[C@H]1CN([C@@H](C)CO)C(=O)c2cc(C3=CCCC3)cnc2O[C@@H]1CN(C)C(=O)c1ccncc1 | / | / | / | -118% | / | / | / | /
COc1ccc(/C=C2\SC(=S)N(CCC(=O)Nc3ccccc3C(=O)O)C2=O)cc1 | ? | 4% | -12% | 16% | -6% | / | / | /
SMILES | Chronic BCR inh | MBNL1-CUG inh | gsp antagonist | gsp ag | ASM inhibitor | MBNL1 TRFRET | MBNL1-CUG Alpha | Menin-MLL HTRF
O=C(NCCCN1CCCCCC1)c1ccc(CS(=O)(=O)Cc2ccccc2F)o1 | -10% | 40µM* | 6% | 15% | 10% | ? | 0% | -2%
Oc1ccc(/C=N/Nc2nccnc2Cl)c(O)c1 | ? | ? | 1% | 3% | -2% | ? | 6.5µM* | 17%
COc1ccc(/C(C)=N/Nc2ccc(C(=O)O)cc2)c(OC)c1 | ? | / | 4% | 3%[15.4 µM] | -1% | / | / | /
COc1ccc(-c2csc(NC(=O)c3ccccc3Br)c2C(=O)O)cc1 | 6% | 11% | -28% | -4%[15.4 µM] | 5% | / | / | /
CC(=O)Nc1cccc(NC(=O)CCNC(=O)c2ccccc2)c1 | -7% | 0% | 4% | 6%[15.4 µM] | 1% | / | / | /
N#C/C(=N\Nc1ccccc1Cl)C(=O)c1ccccc1 | ? | 3% | ? | -25% | -5% | / | / | /
COc1ccc(NC(=O)NC(C(F)(F)F)C(F)(F)F)cc1 | ? | 32µM* | -5% | -11% | 4% | ? | -2% | ?
COC(=O)c1ccc(=O)c2nc3/c(=C/O)c(O)cc(=O)c3[nH]c12 | ? | ? | 2% | / | -23% | 0.26µM* | 0.29µM* | 5%
COC(=O)c1ccc(N)cc1O | -2% | -4% | -3% | 0% | -3% | / | / | /
COc1ccc(N2C(=O)C(C)C(Cc3ccc(C)cc3)C2=O)cc1 (stereo not given) | 0% | 3% | -13% | 14%[15.4 µM] | 0% | / | / | /
CCOC(=O)N1CCN(C(=O)/C=C/c2ccc(C(C)(C)C)cc2)CC1 | ? | -5% | -8% | -8%[15.4 µM] | 14% | / | / | /
